Bioassay records: PubChem BioAssay, The Scripps Research Institute Molecular Screening Center
Rows were chosen to be rich in hits. Some 3.5% of all compounds tested hit in one or more screens of this group.
GPR151 ag: human GPR151 activation | PathHunter beta-arrestin GPR151 cells, luminescence | activation, % at 11.2 µM | 1% of 650,000 active | Q8TDV0; in the data active = activation above about 4.9%
TEAD-YAP inh: TEAD-YAP interaction inhibition; HEK-TIYL cells, TEAD-Gal4/YAP UAS-luciferase luminescence; inhibition, % at 9.12 µM; 1.4% of 640,000 active; AID 1259422; in the data active = inhibition above about 32%
MITF inh: inhibitors of human MITF. O75030. AlphaScreen MITF homodimerization, bead proximity signal. inhibition, % at 2.6 µM. 0.91% of 650,000 active. AID 1259374; in the data active = inhibition above about 50%
FBW7 activator: human FBW7 E3 ligase activation, primary screen; AlphaScreen FBW7–phospho-cyclin E peptide binding, activator screen; 0.13% of 650,000 active; normalized activity (activation), % at 26.1 µM; in the data active = normalized activity above about 1.9%;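 also: purified mutant Fbw7 with reduced substrate affinity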
Large screens that a line does not name were inactive; ! = repeats disagree.

COc1ccc(/C=C2\C=C(c3ccccc3)N(c3cc(C)ccc3C)C2=O)cc1	TEAD-YAP inh 42
O=C(CCCn1sc2ccccc2c1=O)NC1CCCCC1	none
COc1ccc(CNC(=O)c2c(C)[nH]c(C(C)=O)c2C)cc1	TEAD-YAP inh 58
O=C(Nc1ccc(Br)cc1)c1ccc(F)c(S(=O)(=O)NCc2ccco2)c1	TEAD-YAP inh 43.0
Cc1ccccc1-n1nnnc1SCC(=O)NC(C)C1CC2CCC1C2 (stereo not given)	none
O=C1CCCN1CCCNc1nc(Nc2ccc(-n3ccnc3)cc2)nc2c1ncn2-c1ccsc1	TEAD-YAP inh 61
CCC(=O)Nc1ccc(NC(=S)NC(=O)/C=C/c2cccc([N+](=O)[O-])c2)cc1	none
COc1ccc(-c2nc3n(n2)C(c2cccc(OC)c2OC)C(C(N)=O)=C(C)N3)cc1 (stereo not given)	none
Oc1ccc(Br)cc1CNc1nc2ccccc2[nH]1	MITF inh 74
CN(C)c1ccc(C2N(O)C3CCCCC3N2O)cc1 (stereo not given)	TEAD-YAP inh 34
Cc1ccc(C)c(NC(=O)CCC(=O)Nc2cc(C)ccc2C)c1	none
Cc1ccc(-c2cccc3cnc(Nc4ccc(-n5cnc(N6CCOCC6)n5)cc4)nc23)cn1	TEAD-YAP inh 49
CC(=O)Nc1cccc(-c2cnc3c(NCC(C)C)nccn23)c1	TEAD-YAP inh 65
O=C1CCCN1CCCNc1nc(Nc2ccccc2)nc2c1ncn2-c1ccsc1	TEAD-YAP inh 65
CCCc1ccc(/C=C/c2ccccc2)nc1	TEAD-YAP inh 33.6
COc1cccc(/C=N/NC(=O)C(=O)NC(C)c2ccccc2)c1O (stereo not given)	none
O=C(/C=C\Nc1cccc(Br)c1)c1ccccc1	none
COc1ccc(OCC2c3cc(OC)c(OC)cc3CCN2C(=O)/C=C/c2cc(OC)c(OC)c(OC)c2)cc1 (stereo not given)	none
COc1cccc(/C=C2/SC(=S)N(CCCC(=O)O)C2=O)c1OC	TEAD-YAP inh 80
Cc1ccc(S(=O)(=O)N2CCCC(c3[nH]ncc3C)C2)cc1 (stereo not given)	none
COc1ccc(SCCCC(=O)Nc2c3c(nn2C)CCC3)cc1	TEAD-YAP inh 45
COc1ccccc1/C=C1/NC(=O)N(c2cccc(Cl)c2)C1=O	none
CCOc1cc(C(Nc2ccccn2)c2ccc3cccnc3c2O)ccc1O (stereo not given)	none
O=C(CCOc1ccccc1)Nc1cnn(CC(=O)N2CCc3c(Cl)cccc3C2)c1	none
CCOc1ccc(/C=C2\SC(=S)N(CCC(=O)O)C2=O)cc1	none
CCC(C)NC(=O)CN(Cc1ccc(C)cc1)S(=O)(=O)c1ccc(Cl)cc1 (stereo not given)	none
O=C(/C=C/c1ccccc1)Nc1sc2c(c1C(=O)O)CCCC2	TEAD-YAP inh 49
CCOc1ccc(NC(=O)c2cccc(O)c2)cc1	TEAD-YAP inh 80
CC(C)n1cnc2c(NCCc3ccc(O)cc3)nc(-c3cccc(N)c3)nc21	none
CC(=O)Nc1cccc(-c2cnc3c(NCCc4cccnc4)nccn23)c1	TEAD-YAP inh 65
COc1ccc(OCC(=O)N2CCC3(CC2)OCc2cc(Cl)ccc2O3)cc1	none
Cc1ccc(-c2[nH]nc3c2C(c2ccc(Cl)cc2)C(C#N)=C(N)O3)cc1 (stereo not given)	none
COc1ccccc1-c1cc(C(=O)N/N=C/c2cccc(OC)c2O)[nH]n1	TEAD-YAP inh 39.8
CCCNc1cc(Nc2ccccn2)nc(N)n1	TEAD-YAP inh 34
Cc1cc(=O)oc2c1ccc1oc(C(=O)c3ccc(Cl)cc3)c(-c3ccccc3)c12	TEAD-YAP inh 63.2
O=C(NCc1cccc(C(F)(F)F)c1)c1cccc(N2CCC(N3CCOCC3)CC2)n1	TEAD-YAP inh 35.8
Cc1ccc(CC2(O)CC(C)N(C)CC2C)cc1 (stereo not given)	none
COc1ccc(CC(=O)NCc2ccsc2)cc1	TEAD-YAP inh 35
COC(=O)c1ccc(C2N(O)C3CCCCC3N2O)cc1 (stereo not given)	none
O=C(N/N=C/c1ccc(O)cc1)c1cc(-c2ccc(Br)cc2)n[nH]1	none
COc1ccccc1C(NC(=O)c1cnccn1)c1nccn1C (stereo not given)	none
CCOc1ccc(N(CC(=O)N2CCOCC2)S(C)(=O)=O)cc1	FBW7 activator 2.1
O=C1CN(C(=O)c2cc([N+](=O)[O-])ccc2Cl)c2ccccc2N1	TEAD-YAP inh 59.4
CCN1CCN(CCCNC(=O)CCCNC(=O)Cn2cnc3sc4c(c3c2=O)CCCC4)CC1	none
O=C(c1ccc2cncc(-c3ccccc3)c2n1)N1CCC(O)CC1	TEAD-YAP inh 51
COc1cc(/C=C2/SC(=S)N(CCCC(=O)O)C2=O)ccc1O	TEAD-YAP inh 60.9
Cc1c(C(=O)Nc2ccc(F)cc2Cl)sc2ncnc(N3CCc4ccccc4C3)c12	none
CC(=O)N1CCc2cc(C(=O)CN3CCN(c4ccc(Cl)cc4)CC3)ccc21	TEAD-YAP inh 44
Cc1oc(-c2ccc(Cl)cc2)nc1CSCC(=O)N1CCC2(CC1)OCCO2	TEAD-YAP inh 38
CC1=NN(c2cccc(C(=O)O)c2)C(=O)/C1=C\c1ccc(-c2cccc(C(=O)O)c2)o1	MITF inh 62
Cc1ccc(NC(=O)c2ccc(N(C)S(=O)(=O)c3ccccc3)cc2)cc1	none
COc1ccc(/C=N/Nc2ncnc(N)c2[N+](=O)[O-])cc1OC	none
O=C1COc2cc(S(=O)(=O)N3CCC(Cc4ccccc4)CC3)ccc2N1	none
